Source: PubChem
A selection: hits, their analogues and other compounds. The true share with any hit is near 2.4%.
D2 antagonist: HTS Assay for Allosteric Antagonists of the Human D2 Dopamine Receptor: Primary Screen for Antagonists. HEK293 TREx D2 cells, calcium flux, dopamine EC80. inhibition, % at 10 µM. AID 485344, 2010. D(2) dopamine receptor (Homo sapiens), P14416. 340,000 compounds, 2% hits; in the data active means inhibition above about 30%; inactive means below that, where a call was filed
Target sequence (P14416 whole entry, looked up): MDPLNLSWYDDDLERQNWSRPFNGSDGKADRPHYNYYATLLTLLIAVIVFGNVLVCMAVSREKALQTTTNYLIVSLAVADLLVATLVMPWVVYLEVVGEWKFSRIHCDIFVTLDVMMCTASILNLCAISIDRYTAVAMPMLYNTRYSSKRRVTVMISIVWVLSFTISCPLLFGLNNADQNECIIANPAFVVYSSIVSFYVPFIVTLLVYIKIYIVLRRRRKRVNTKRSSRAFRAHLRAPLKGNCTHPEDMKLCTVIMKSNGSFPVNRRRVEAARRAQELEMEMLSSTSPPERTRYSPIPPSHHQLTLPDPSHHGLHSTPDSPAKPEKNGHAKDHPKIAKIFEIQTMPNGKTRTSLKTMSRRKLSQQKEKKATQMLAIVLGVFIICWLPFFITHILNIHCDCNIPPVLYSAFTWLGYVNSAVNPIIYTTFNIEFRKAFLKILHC
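Dopamine at EC80 is the agonist stimulus; test compounds precede it by 180 s. Calcium flux read kinetically in a force-coupled, inducible HEK293 T-REx D2 cell line.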
D2 ag-1: HTS Assay for Allosteric Agonists of the Human D2 Dopamine Receptor: Primary Screen for Agonists; D(2) dopamine receptor (Homo sapiens), P14416; HEK293 T-REx D2 cells, calcium flux agonist mode; activation, % at 2 µM; 340,000 compounds, 0.53% hits;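 active means activation over 3 SD above normal in the single-dose calcium agonist read, cut at about 30% in these data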
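Tetracycline-induced HEK293 Trex cells with D2 receptor force-coupled to calcium signaling, plated overnight at 30 C and loaded with no-wash calcium dye. Calcium flux read kinetically for 180 s after compound addition; responses flag agonists.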
D2 PAM-1: Beta-Arrestin HTS for Positive Allosteric Modulators of the Human D2 Dopamine Receptor: Potentiators; 360,000 compounds, 0.23% hits; potentiation, % (no concentration beside the values); DiscoveRx D2 beta-arrestin cells, luminescence, 90 min; 100% = 57 uM dopamine signal; in the data active means potentiation above about 50%; inconclusive means mostly about 30% to 49%
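PathHunter D2 cells, attached overnight at 37 deg C, received compound in DMSO plus dopamine at EC20 (50 nM final) for 90 min at 37 deg C. Beta-arrestin recruitment was read as luminescence after 1 h with detection reagent at ambient temperature.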
D2 ag-2: Beta-Arrestin HTS for Positive Allosteric Modulators of the Human D2 Dopamine Receptor: Agonists; 360,000 compounds, 0.084% hits; activation, % (test concentration not listed); DiscoveRx PathHunter D2 beta-arrestin, luminescence, 90 min; 100% = 57 uM dopamine signal; in the data active means activation above about 40%; inconclusive means between about 15% and that limit
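Agonist mode: compounds alone added to overnight-plated D2 PathHunter cells for 90 min at 37 C, with 57 uM final dopamine (EC100) defining full response. Beta-arrestin recruitment detected by chemiluminescent reagent, read after 1 h at ambient temperature.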
D2 PAM-2: HTS Assay for Positive Allosteric Modulators of the Human D2 Dopamine Receptor: Primary Screen for Potentiators; D(2) dopamine receptor (Homo sapiens), P14416; HEK293 T-REx D2, calcium flux, EC20 dopamine potentiation; potentiation, % at 10 µM; 340,000 compounds, 0.34% hits;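 active means potentiation over 3 SD above the plate norm, cut at about 30% in these data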
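Tetracycline-induced HEK293 T-REx cells force-coupled to calcium signalling expressed D2; compounds were pin-added after a 10 s baseline, read kinetically 180 s, then an EC20 dopamine challenge followed with a further 180 s calcium read.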
Numbers stand for hits.

For Cc1ccc(C)c(C(=O)COC(=O)c2ccccc2N2C(=O)C3C4CCC(C4)C3C2=O)c1 (stereo not drawn) the results were D2 antagonist inactive, D2 ag-1 inactive, D2 PAM-1 inactive, D2 ag-2 inactive and D2 PAM-2 41.
Screening CCCN1CCCc2cc(CN)ccc21 returned D2 antagonist inactive, D2 ag-1 inactive, D2 PAM-1 50, D2 ag-2 inactive and D2 PAM-2 inactive.
`CN1CCN(C2=Cc3ccccc3Sc3cc(F)ccc32)CC1` gave D2 antagonist 80, D2 ag-1 inactive, D2 PAM-1 inactive, D2 ag-2 inactive and D2 PAM-2 inactive.
Screening CCc1nc2cccnc2n1-c1ccc(CC(=O)Nc2ccccc2Cl)cc1 returned D2 ag-1 inactive and D2 PAM-2 inactive.
For O=C(C1CC1)N1CCc2cc(Br)cc(S(=O)(=O)NCCCN3CCCC3)c21 the results were D2 antagonist 39, D2 ag-1 inactive, D2 PAM-1 inactive, D2 ag-2 inactive and D2 PAM-2 inactive.
Screening Cc1ccc(OCc2nnc(SCC(=O)N3c4ccccc4Sc4ccc(Cl)cc43)o2)cc1 returned D2 antagonist inactive, D2 ag-1 inactive, D2 PAM-1 50.4, D2 ag-2 inactive and D2 PAM-2 inactive.
For CCS(=O)(=O)N1CCN(Cc2c[nH]c3ccccc23)CC1 the results were D2 antagonist inactive, D2 ag-1 inactive, D2 PAM-1 inactive, D2 ag-2 inactive and D2 PAM-2 inactive.
For CC(C)C(NC(=O)c1ccccc1)C(=O)NCC(c1ccccc1)N(C)C (stereo not drawn) the results were D2 PAM-1 inactive and D2 ag-2 inactive.
For COc1cc(OC)cc(C(=O)N2CCN(C3CCCCC3)CC2)c1 the results were D2 antagonist inactive, D2 ag-1 inactive, D2 PAM-1 inactive, D2 ag-2 inactive and D2 PAM-2 inactive.
Screening CC(C)(C)N(Cc1ccccc1)C(=O)CSc1nnc(CNc2ccc(F)cc2)o1 returned D2 antagonist 32, D2 ag-1 inactive, D2 PAM-1 inactive, D2 ag-2 inactive and D2 PAM-2 inactive.
For O=c1[nH]c(Nc2ccc3c(c2)OCCO3)nnc1Cc1ccccc1 the results were D2 antagonist 48.6, D2 ag-1 inactive, D2 PAM-1 inactive, D2 ag-2 inactive and D2 PAM-2 inactive.
Cc1cccc(-c2nc(SCCCOc3ccccc3Cl)n3[nH]c(=O)cc3n2)c1 was read as D2 ag-1 inactive and D2 PAM-2 inactive.
O=C1CCCC/C=C\C[C@H](CC(=O)N(CCO)Cc2ccccc2)C(=O)NCCO1 was read as D2 PAM-1 inactive and D2 ag-2 inactive.
OC1(c2ccc(F)cc2)CCN(Cc2cccnc2)CC1 was read as D2 antagonist 33.8, D2 ag-1 inactive, D2 PAM-1 inactive, D2 ag-2 inactive and D2 PAM-2 inactive.
Screening O=C(CSC1=NCCN1)Nc1cccc(C(F)(F)F)c1 returned D2 antagonist 75, D2 ag-1 inactive, D2 PAM-1 inactive, D2 ag-2 inactive and D2 PAM-2 inactive.
Screening FC(F)(F)c1ccc(N2CCN(Cc3ccc4c(c3)OCO4)CC2)nc1 returned D2 antagonist inactive, D2 ag-1 inactive, D2 PAM-1 inactive, D2 ag-2 inactive and D2 PAM-2 inactive.
`Cc1ncoc1C(=O)N1CCCC(C(=O)c2ccc(-c3ccccc3)cc2)C1` (stereo not drawn) gave D2 antagonist 52, D2 ag-1 inactive, D2 PAM-1 inactive, D2 ag-2 inactive and D2 PAM-2 inactive.
CCC(=O)NCCn1c(C)cc2ccccc21 was read as D2 antagonist inactive, D2 ag-1 inactive, D2 PAM-1 inactive, D2 ag-2 inactive and D2 PAM-2 inactive.
`COc1ccc(Nc2nc(N)c3cc(OC)c(OC)cc3n2)cc1` gave D2 ag-1 inactive.
COc1ccc(CCNC(=O)CSc2cn(Cc3ccccc3)c3ccccc23)cc1OC was read as D2 antagonist inactive, D2 ag-1 inactive, D2 PAM-1 inactive, D2 ag-2 inactive and D2 PAM-2 inactive.
`CCOC(=O)c1oc2c(c1C)-c1nn(Cc3ccc(Cl)cc3)cc1CC2` gave D2 ag-1 inactive and D2 PAM-2 inactive.
Screening Cc1ccc(N(CC(=O)Nc2ccc3c(c2)OCCO3)S(C)(=O)=O)cc1 returned D2 antagonist inactive, D2 ag-1 inactive, D2 PAM-1 inactive, D2 ag-2 inactive and D2 PAM-2 inactive.
COCCCNC(=O)Cn1ncc2ccsc2c1=O was read as D2 antagonist 30, D2 ag-1 inactive, D2 PAM-1 inactive, D2 ag-2 inactive and D2 PAM-2 inactive.
`CCc1ccc(NC(=O)C2CCN(S(=O)(=O)c3ccc4c(c3)NC(=O)C(C)S4)CC2)cc1` (stereo not drawn) gave D2 antagonist inactive, D2 ag-1 inactive, D2 PAM-1 inactive, D2 ag-2 inactive and D2 PAM-2 inactive.
`Cc1cccc(CCNC(=O)C2CCN(S(=O)(=O)c3c(C)nn(C)c3C)CC2)c1` gave D2 antagonist 32.3, D2 ag-1 inactive, D2 PAM-1 inactive, D2 ag-2 inactive and D2 PAM-2 inactive.
For CCN1CCN(C(=O)c2ccc3c(c2)N(Cc2ccccc2)C(=O)c2ccccc2S3=O)CC1 (stereo not drawn) the results were D2 antagonist inactive, D2 ag-1 inactive, D2 PAM-1 inactive, D2 ag-2 inactive and D2 PAM-2 inactive.
Screening C=CCc1cccc(C=Nc2cc(Br)ccc2O)c1O returned D2 antagonist inactive, D2 ag-1 inactive, D2 PAM-1 72, D2 ag-2 inconclusive and D2 PAM-2 inactive.
Screening CC(C)c1noc(-c2ccccc2OCC(=O)Nc2ccc([N+](=O)[O-])cc2)n1 returned D2 ag-1 inactive and D2 PAM-2 inactive.
Screening Cc1nn(C)c(C)c1/C=N/NC(=O)CCn1cc([N+](=O)[O-])cn1 returned D2 antagonist 32, D2 ag-1 inactive, D2 PAM-1 inactive, D2 ag-2 inactive and D2 PAM-2 inactive.
Screening CCOc1ccc(NC(=O)CN2CCN(CC(=O)Nc3ccc(OC)cc3OC)CC2)cc1 returned D2 antagonist 32, D2 ag-1 inactive, D2 PAM-1 inactive, D2 ag-2 inactive and D2 PAM-2 inactive.
`FC(F)(F)c1cccc(N2CCN(Cc3cccnc3)CC2)c1` gave D2 antagonist 75.8, D2 ag-1 inactive, D2 PAM-1 inactive, D2 ag-2 inactive and D2 PAM-2 inactive.
For Cc1nn(-c2ccccn2)c2c1C(=O)C(Br)CC2 (stereo not drawn) the results were D2 antagonist inactive, D2 ag-1 inactive, D2 PAM-1 54, D2 ag-2 inconclusive and D2 PAM-2 inactive.
